# Results taken from PubChem BioAssay AID463173 (ICCB-Longwood Screening Facility, Harvard Medical School, 2010).
# Among all 52,000 compounds or so, about 4,300 (8.3%) were called active. Cut-off read from the data, not from the text of the source: active = survival mostly below about 52% (no sharp cut-off); inactive = mostly above about 56%. The sample as a whole holds a higher share of actives than the screen did.
# Test system: DeltatarO mutant
# Assay: growth inhibition of S. aureus wild type versus tarO mutant, primary screen, teichoic acid synthesis inhibitors, RN4220, OD600 (AID 463173)
# Conditions: OD600, 18 h, hits give low values, screened at 18.75 µg/mL (by protocol)
row,SMILES,survival
1,COc1ccc(/C=C(\NC(=O)c2ccccc2)C(=O)NC2CCCCC2)cc1,86% (inactive)
2,COc1cccc(NC(=O)Nc2cccc(-c3cn4cccnc4n3)c2)c1,78% (inactive)
3,COC(=O)c1c(NC(=O)c2ccc(OC)cc2OC)sc2c1CCCCC2,47% (inactive)
4,NCc1nc2cccnc2n1Cc1ccccc1Cl,81% (inactive)
5,COc1ccc(CCNC(=O)Cn2c(=O)c3cccn3c3ccc(F)cc32)cc1OC,72% (inactive)
6,O=C(c1ccc2c(c1)N(Cc1ccccc1F)C(=O)c1ccccc1S2=O)N1CCC(Cc2ccccc2)CC1 (stereo not given),77% (inactive)
7,COc1cccc(Cn2c(=O)n(Cc3ccccc3)c(=O)c3c2c2cc(OC)ccc2n3C)c1,64% (inactive)
8,COc1ccc2cc(CN(Cc3nnnn3Cc3ccccc3)C3CCCC3)c(=O)[nH]c2c1,96% (inactive)
9,O=C(Nc1ccc(F)c(Cl)c1)C1CCCN(S(=O)(=O)c2cccc3nsnc23)C1 (stereo not given),67% (inactive)
10,Cc1ccc(CN(Cc2ccco2)C(=O)COc2ccccc2C)cc1,40% (active)
11,CCOC(=O)CSc1nc(-c2ccccc2)cc(C(F)(F)F)c1C#N,70% (inactive)
12,COc1ccc2c(c1)c1c(c(=O)n(-c3cc(Cl)ccc3C)c(=O)n1CC(=O)N1CCCC1)n2C,83% (inactive)
13,Cc1cc(Nc2ccc(C)c(Cl)c2)n2nc(Cc3ccccc3)nc2n1,31% (active)
14,CCc1ccc(-c2cn3c(n2)sc2cc(C(=O)NCCCc4ccccc4)ccc23)cc1,70% (inactive)
15,CCOc1ccc(-c2cc(C(=O)N3CCN(c4cc(Cl)ccc4C)CC3)c3ccccc3n2)cc1,58% (inactive)
16,O=C(Cc1csc2nc(-c3ccccc3)cn12)NCc1ccc(F)cc1,90% (inactive)
17,CC1CCN(C(=O)C(C)Sc2nc(-c3ccccc3)cc(C(F)(F)F)n2)CC1 (stereo not given),-1% (active)
18,COC(=O)CSc1ncc2c(n1)-c1ccccc1N(Cc1ccccc1C)S2(=O)=O,99% (inactive)
19,CCc1ccc(C(=O)COC(=O)C(Cc2c[nH]c3ccccc23)NC(=O)c2ccc(Br)cc2)cc1 (stereo not given),142% (inactive)
20,COc1ccccc1CNC(=O)Cn1c(=O)ccc2cc(S(=O)(=O)N3CCCC3)ccc21,69% (inactive)
21,COc1ccc(CNC(=O)CN2C(=O)COc3ccc(S(=O)(=O)N4CCOCC4)cc32)cc1,75% (inactive)
22,CC(C)Oc1ccc(CNC(=O)C2=Cc3ccccc3OC2)cc1,67% (inactive)
23,O=C(Nc1ccccc1)N(Cc1cccc(Cl)c1)c1ccccn1,37% (active)
24,CCOc1ccc(-c2nnc(SCC(=O)NCc3ccc(C)cc3)nc2-c2ccc(OCC)cc2)cc1,106% (inactive)
25,CCOC(=O)c1cnc(N2CCN(c3ccc(C)cc3C)CC2)c2ccccc12,87% (inactive)
